One sequence from article PMC7862700, “An all-to-all approach to the identification of sequence-specific readers for epigenetic DNA modifications on cytosine” can be followed below.

Common to all, as to assay: DAPPL (digital affinity profiling via proximity ligation, sequencing); 10 mM Tris-HCl pH 7.5, 50 mM NaCl, 1 mM DTT, 4% glycerol, room temperature, 30 min; GST-TFs on glutathione beads, 16-mer random dsDNA library, 0.1% formaldehyde crosslink after washing; high values mean tight binding
In one experiment the target is T1, FEV (Homo sapiens, UniProt Q99581 1-238).
T1 sequence: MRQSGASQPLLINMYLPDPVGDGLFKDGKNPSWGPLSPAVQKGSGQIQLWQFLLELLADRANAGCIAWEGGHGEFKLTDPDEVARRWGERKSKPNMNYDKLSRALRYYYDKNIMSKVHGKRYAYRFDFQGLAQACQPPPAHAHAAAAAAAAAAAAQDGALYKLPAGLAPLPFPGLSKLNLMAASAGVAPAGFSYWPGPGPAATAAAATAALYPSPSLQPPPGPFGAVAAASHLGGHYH
The following applies: protein: recombinant; tags: N-terminal GST; dsDNA, one strand shown. In short, it runs like this:
(§1)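 In yeast, human transcription factors were expressed with a GST fusion, then pulled down on glutathione beads and given DNA barcodes. Pooled with a tag-only sample, they were exposed to 200 nmole of a 16-mer random double-stranded DNA library (Tris/NaCl/DTT/glycerol buffer, room temperature, 30 min), washed, crosslinked with 0.1% formaldehyde, proximity-ligated using BsaI/T4 ligase for 1 h at 37 °C, PCR-amplified and read on an Illumina NextSeq500. Each hexamer's frequency of reads for a factor, divided by the matching frequency for the tag-only sample, gives the binding signal.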

In the next experiment the target is ETV5 (Homo sapiens, UniProt P41161 1-510). The following applies: protein: recombinant; tags: N-terminal GST; dsDNA, one strand shown. A digest of the protocol: as §1
Chain of ETV5 (P41161 whole entry): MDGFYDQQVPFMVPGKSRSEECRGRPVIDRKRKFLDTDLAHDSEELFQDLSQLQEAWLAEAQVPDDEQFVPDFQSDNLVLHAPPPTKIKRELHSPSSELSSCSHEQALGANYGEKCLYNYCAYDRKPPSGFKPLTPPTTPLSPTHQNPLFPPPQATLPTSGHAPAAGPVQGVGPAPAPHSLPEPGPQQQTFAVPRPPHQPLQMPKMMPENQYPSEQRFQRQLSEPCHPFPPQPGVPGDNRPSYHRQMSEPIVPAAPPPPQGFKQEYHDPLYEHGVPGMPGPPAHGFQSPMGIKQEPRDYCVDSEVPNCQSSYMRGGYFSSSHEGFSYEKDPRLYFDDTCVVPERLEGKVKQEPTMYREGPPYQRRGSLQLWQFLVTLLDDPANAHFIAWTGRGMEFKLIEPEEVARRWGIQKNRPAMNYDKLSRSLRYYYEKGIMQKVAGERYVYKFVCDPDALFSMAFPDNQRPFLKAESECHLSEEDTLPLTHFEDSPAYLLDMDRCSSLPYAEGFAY
For a further experiment, the target named is HSF1 (Homo sapiens, UniProt Q00613 1-529). The following applies: protein: recombinant; tags: N-terminal GST; chain copies: 3; dsDNA, one strand shown. In short, it runs like this:
as §1

The next experiment has as its target T2, SPIC (Homo sapiens, UniProt Q8N5J4 1-248).
T2 sequence: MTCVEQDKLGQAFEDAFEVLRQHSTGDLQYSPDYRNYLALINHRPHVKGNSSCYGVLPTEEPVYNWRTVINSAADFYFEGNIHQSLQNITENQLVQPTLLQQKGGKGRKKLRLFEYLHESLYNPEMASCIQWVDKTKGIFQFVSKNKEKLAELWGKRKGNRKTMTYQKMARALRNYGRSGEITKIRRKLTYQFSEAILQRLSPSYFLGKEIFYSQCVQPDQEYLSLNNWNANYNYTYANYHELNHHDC
The following applies: protein: recombinant; tags: N-terminal GST; dsDNA, one strand shown. In short, it runs like this: as §1

The target of another experiment is ELF4 (Homo sapiens, UniProt Q99607 1-663). The conditions noted are these: protein: recombinant; tags: N-terminal GST; dsDNA, one strand shown. In short, it runs like this: as §1
Chain of ELF4 (Q99607 whole entry): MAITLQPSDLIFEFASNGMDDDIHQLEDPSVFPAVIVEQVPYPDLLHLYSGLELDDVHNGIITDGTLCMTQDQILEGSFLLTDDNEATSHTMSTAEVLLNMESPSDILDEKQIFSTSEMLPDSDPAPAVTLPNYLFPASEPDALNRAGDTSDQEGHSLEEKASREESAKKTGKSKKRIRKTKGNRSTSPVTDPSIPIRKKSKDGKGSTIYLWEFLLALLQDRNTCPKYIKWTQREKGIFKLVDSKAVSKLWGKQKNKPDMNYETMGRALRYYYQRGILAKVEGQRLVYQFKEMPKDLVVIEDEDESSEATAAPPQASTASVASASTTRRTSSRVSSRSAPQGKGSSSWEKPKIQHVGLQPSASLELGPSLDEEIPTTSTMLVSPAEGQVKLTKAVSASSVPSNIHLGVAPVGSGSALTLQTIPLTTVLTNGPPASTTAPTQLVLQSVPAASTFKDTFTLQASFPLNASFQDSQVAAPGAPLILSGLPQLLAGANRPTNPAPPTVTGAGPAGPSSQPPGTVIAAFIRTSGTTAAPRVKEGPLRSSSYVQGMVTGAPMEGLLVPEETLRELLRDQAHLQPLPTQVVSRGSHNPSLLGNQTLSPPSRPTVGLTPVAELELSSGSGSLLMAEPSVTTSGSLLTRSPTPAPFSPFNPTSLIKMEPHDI
Another experiment has as its target T3, ELK4 (Homo sapiens, UniProt P28324-2 1-405).
T3 sequence: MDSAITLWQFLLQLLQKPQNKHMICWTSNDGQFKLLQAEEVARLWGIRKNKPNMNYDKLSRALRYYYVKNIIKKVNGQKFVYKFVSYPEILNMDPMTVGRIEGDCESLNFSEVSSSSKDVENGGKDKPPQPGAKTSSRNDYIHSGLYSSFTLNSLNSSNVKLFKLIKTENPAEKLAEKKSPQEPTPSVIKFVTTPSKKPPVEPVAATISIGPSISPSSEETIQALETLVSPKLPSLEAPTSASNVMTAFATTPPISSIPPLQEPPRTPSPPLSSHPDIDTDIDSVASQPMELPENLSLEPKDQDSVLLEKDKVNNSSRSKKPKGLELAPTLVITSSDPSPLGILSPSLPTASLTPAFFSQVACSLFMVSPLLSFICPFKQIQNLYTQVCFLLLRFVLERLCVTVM
The conditions noted are these: protein: recombinant; tags: N-terminal GST; dsDNA, one strand shown. A digest of the protocol: as §1

Another experiment has as its target T4, ETV2 (Homo sapiens, UniProt O00321 1-342).
T4 sequence: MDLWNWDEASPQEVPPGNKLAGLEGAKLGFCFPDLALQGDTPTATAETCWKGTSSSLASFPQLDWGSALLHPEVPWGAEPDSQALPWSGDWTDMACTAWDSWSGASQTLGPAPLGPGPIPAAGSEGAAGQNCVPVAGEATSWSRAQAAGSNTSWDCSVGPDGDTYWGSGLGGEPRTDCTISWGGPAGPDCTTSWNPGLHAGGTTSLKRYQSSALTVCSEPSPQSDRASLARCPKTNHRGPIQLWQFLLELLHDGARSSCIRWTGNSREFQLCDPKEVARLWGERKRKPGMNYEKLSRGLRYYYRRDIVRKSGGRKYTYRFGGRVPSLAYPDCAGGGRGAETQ
The conditions noted are these: protein: recombinant; tags: N-terminal GST; dsDNA, one strand shown. A digest of the protocol: as §1

The target in a further experiment is T5, ELF3 (Homo sapiens, UniProt P78545 1-371).
T5 sequence: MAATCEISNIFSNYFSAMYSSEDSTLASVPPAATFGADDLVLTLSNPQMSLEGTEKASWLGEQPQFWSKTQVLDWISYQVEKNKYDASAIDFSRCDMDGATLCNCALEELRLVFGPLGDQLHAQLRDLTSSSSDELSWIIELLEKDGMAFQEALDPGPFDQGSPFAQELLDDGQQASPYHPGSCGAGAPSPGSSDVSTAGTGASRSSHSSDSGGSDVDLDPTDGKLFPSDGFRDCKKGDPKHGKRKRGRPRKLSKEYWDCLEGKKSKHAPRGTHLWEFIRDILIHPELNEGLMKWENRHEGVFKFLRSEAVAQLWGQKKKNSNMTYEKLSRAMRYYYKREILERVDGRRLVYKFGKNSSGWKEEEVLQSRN
The following applies: protein: recombinant; tags: N-terminal GST; dsDNA, one strand shown. A digest of the protocol:
as §1

Another experiment has as its target CRX (Homo sapiens, UniProt O43186 1-299). The following applies: protein: recombinant; tags: N-terminal GST; dsDNA, one strand shown. In short, it runs like this: as §1
The next experiment deals with ETV1 (Homo sapiens, UniProt P50549 1-477). The conditions noted are these: protein: recombinant; tags: N-terminal GST; dsDNA, one strand shown. A digest of the protocol:
as §1

A further experiment addresses T6, ERF (Homo sapiens, UniProt P50548 1-548).
T6 sequence: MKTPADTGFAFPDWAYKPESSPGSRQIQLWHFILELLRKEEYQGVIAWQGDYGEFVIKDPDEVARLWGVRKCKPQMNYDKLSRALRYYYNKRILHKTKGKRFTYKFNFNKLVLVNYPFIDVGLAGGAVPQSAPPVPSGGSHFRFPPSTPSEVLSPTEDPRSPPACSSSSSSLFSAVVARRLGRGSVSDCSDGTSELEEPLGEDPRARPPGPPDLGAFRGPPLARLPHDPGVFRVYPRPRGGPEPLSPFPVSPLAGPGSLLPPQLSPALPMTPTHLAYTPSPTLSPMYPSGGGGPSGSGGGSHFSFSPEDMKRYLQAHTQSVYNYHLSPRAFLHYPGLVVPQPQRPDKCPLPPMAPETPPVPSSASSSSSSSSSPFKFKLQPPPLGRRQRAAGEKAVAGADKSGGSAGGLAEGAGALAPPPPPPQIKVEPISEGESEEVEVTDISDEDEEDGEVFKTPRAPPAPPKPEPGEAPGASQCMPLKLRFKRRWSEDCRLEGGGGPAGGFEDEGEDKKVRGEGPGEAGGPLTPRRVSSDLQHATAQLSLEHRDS
The conditions noted are these: protein: recombinant; tags: N-terminal GST; dsDNA, one strand shown. In short, it runs like this: as §1

The target of the next experiment is T7, ETV3L (Homo sapiens, UniProt Q6ZN32 1-361).
T7 sequence: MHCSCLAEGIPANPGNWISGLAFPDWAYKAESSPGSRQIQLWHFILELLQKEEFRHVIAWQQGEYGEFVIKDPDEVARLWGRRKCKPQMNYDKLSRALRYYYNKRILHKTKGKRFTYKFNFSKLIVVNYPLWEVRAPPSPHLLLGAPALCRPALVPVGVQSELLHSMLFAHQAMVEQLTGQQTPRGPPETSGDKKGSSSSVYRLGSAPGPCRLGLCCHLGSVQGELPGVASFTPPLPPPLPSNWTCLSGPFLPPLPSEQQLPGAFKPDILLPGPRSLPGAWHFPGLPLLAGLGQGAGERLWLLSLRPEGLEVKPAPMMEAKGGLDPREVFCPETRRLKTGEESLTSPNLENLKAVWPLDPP
The following applies: protein: recombinant; tags: N-terminal GST; dsDNA, one strand shown. A digest of the protocol:
as §1

A further experiment deals with T8, ETS2 (Homo sapiens, UniProt P15036 1-469).
T8 sequence: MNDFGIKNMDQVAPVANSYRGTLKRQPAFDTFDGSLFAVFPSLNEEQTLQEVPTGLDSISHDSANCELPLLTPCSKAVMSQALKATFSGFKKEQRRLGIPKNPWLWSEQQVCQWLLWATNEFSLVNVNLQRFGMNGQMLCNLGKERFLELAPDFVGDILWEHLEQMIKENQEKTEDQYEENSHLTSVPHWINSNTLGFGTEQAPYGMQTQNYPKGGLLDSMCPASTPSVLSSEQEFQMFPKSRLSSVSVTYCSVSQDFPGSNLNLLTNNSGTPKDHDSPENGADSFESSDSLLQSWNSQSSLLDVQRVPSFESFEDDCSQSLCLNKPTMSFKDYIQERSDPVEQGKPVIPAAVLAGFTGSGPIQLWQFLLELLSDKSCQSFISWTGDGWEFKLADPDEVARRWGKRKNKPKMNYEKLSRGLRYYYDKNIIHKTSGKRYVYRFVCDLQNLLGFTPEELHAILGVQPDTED
The following applies: protein: recombinant; tags: N-terminal GST; dsDNA, one strand shown. A digest of the protocol:
as §1

For another experiment, the target named is T9, SPDEF (Homo sapiens, UniProt O95238 1-335).
T9 sequence: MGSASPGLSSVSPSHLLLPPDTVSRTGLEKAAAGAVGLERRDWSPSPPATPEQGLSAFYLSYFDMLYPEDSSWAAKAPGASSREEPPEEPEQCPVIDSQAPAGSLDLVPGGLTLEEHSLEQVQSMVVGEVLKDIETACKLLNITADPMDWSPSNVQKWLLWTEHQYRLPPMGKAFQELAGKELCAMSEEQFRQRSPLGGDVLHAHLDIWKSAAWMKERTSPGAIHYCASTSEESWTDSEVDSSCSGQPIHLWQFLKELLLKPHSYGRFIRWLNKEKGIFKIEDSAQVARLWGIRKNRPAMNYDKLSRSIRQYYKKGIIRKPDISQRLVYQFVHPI
The conditions noted are these: protein: recombinant; tags: N-terminal GST; dsDNA, one strand shown. A digest of the protocol: as §1

The next experiment deals with T10, ETV7 (Homo sapiens, UniProt Q9Y603 1-341).
T10 sequence: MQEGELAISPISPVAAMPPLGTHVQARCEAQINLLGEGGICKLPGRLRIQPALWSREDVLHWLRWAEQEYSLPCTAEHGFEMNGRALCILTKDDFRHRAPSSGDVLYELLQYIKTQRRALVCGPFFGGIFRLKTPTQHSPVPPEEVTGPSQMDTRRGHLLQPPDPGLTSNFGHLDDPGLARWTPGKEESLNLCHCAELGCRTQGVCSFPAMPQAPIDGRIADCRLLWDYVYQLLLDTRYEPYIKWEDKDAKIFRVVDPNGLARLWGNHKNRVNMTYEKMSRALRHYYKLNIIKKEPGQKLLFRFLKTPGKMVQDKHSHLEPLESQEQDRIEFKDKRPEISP
The following applies: protein: recombinant; tags: N-terminal GST; dsDNA, one strand shown. A digest of the protocol:
as §1

The target in a further experiment is T11, ELF5 (Homo sapiens, UniProt Q9UKW6-2 1-255).
T11 sequence: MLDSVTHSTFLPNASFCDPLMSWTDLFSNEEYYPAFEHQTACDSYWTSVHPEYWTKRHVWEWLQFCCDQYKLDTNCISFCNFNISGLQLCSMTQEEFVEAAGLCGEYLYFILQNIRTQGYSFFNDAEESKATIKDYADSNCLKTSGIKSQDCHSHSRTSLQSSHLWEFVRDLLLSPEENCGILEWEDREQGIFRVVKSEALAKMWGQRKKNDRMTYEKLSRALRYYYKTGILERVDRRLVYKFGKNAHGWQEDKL
The conditions noted are these: protein: recombinant; tags: N-terminal GST; dsDNA, one strand shown. A digest of the protocol: as §1

The target in another experiment is T12, ETV3 (Homo sapiens, UniProt P41162-2 1-143).
T12 sequence: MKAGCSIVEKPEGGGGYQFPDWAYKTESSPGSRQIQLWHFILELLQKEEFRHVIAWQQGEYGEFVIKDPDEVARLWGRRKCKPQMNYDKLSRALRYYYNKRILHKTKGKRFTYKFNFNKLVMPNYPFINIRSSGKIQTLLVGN
The conditions noted are these: protein: recombinant; tags: N-terminal GST; dsDNA, one strand shown. In short, it runs like this: as §1

The target in the next experiment is ETV6 (Homo sapiens, UniProt P41212 1-452). The following applies: protein: recombinant; tags: N-terminal GST; dsDNA, one strand shown. A digest of the protocol: as §1
Chain of ETV6 (P41212 whole entry): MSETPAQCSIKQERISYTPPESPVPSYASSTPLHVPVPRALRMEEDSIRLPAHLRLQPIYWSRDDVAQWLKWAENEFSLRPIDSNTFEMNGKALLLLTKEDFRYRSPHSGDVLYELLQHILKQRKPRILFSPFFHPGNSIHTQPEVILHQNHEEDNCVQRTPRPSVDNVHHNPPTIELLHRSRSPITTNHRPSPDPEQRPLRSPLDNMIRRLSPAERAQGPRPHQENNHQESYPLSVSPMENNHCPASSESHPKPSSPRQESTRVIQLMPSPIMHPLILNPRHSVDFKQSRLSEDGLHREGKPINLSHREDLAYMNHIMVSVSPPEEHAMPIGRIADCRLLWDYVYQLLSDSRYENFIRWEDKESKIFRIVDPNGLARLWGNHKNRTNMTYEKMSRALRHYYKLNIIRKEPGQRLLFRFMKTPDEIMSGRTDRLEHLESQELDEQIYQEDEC

Chain of ETV1 (P50549 whole entry): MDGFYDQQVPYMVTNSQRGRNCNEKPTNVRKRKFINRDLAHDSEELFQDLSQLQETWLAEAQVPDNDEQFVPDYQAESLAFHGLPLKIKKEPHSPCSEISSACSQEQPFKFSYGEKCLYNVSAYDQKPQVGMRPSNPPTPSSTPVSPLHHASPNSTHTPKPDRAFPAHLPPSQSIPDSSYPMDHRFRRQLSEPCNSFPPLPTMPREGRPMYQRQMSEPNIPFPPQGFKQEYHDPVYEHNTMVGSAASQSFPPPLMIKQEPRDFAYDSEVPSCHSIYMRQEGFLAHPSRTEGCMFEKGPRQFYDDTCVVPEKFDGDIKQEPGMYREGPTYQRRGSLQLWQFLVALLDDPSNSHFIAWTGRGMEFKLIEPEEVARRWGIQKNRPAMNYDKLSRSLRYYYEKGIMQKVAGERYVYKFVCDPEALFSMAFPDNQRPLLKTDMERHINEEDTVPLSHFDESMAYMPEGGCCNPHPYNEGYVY
Chain of HSF1 (Q00613 whole entry): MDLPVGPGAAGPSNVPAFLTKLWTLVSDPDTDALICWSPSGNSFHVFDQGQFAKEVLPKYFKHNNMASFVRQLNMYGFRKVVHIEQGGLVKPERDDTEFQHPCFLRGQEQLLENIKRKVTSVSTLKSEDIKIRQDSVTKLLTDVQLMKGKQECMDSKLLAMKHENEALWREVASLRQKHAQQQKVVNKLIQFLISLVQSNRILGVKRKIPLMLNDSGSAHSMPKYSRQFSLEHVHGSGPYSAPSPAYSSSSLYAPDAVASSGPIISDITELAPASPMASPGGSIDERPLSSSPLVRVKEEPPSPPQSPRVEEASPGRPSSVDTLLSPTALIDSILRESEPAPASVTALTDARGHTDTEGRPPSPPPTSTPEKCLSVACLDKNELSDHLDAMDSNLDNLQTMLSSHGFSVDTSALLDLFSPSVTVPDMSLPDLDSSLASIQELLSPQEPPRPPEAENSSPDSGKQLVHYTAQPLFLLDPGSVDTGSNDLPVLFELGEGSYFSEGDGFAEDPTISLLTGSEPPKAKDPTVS
Chain of CRX (O43186 whole entry): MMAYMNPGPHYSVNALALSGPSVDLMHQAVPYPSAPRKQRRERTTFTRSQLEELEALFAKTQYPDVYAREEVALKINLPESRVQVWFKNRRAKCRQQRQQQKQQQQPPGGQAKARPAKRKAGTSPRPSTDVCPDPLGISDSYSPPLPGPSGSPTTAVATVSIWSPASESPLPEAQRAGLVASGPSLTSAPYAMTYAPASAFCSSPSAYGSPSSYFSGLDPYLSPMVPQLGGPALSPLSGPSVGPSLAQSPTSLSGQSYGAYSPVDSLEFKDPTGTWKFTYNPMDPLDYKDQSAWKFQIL

With CCCGCC, the binding signal with FEV is 1.5 fold enrichment (6-mer frequency, TF over GST control); in the experiment with ETV5, 1.31 fold enrichment (6-mer frequency, TF over GST control); with HSF1, 1.17 fold enrichment (6-mer frequency, TF over GST control); in the experiment with SPIC, 1.67 fold enrichment (6-mer frequency, TF over GST control); with ELF4, 1.66 fold enrichment (6-mer frequency, TF over GST control); with ELK4 it was 1.43 fold enrichment (6-mer frequency, TF over GST control). The binding signal with ETV2 is 1.6 fold enrichment (6-mer frequency, TF over GST control); in the experiment with ELF3 it was 1.45 fold enrichment (6-mer frequency, TF over GST control); with CRX, 1.21 fold enrichment (6-mer frequency, TF over GST control); in the experiment with ETV1, 1.5 fold enrichment (6-mer frequency, TF over GST control); in the experiment with ERF, 1.53 fold enrichment (6-mer frequency, TF over GST control); with ETV3L it was 1.56 fold enrichment (6-mer frequency, TF over GST control). The binding signal with ETS2 is 1.38 fold enrichment (6-mer frequency, TF over GST control); in the experiment with SPDEF, 1.39 fold enrichment (6-mer frequency, TF over GST control); with ETV7, 1.48 fold enrichment (6-mer frequency, TF over GST control); with ELF5 it was 1.45 fold enrichment (6-mer frequency, TF over GST control); with ETV3, 1.47 fold enrichment (6-mer frequency, TF over GST control); in the experiment with ETV6, 1.63 fold enrichment (6-mer frequency, TF over GST control).
